Rows were chosen to be rich in hits. Some 13% of all compounds tested hit in one or more screens of this group.
MARV entry inh: blocks Marburg virus binding to or entry into cells | Marburg virus pseudotyped entry inhibition, cell reporter | Potency, µM (doses to about 37.8 µM), for the others: top-dose activity change, negative = inhibition, actives largely listed as inhibitors | 1.8% of 300,000 active; calls by dose curve; tested in HEK293 cells; note: potency is the fitted concentration of half-maximal effect; % is set by controls: 0 for no effect and ±100 for the full control effect
Cycloheximide cs: affects cycloheximide protein synthesis inhibition readout, counter-screen; cell reporter, cycloheximide protein synthesis inhibition counterscreen; 12% of 300,000 active; max response, %; in the data active = max response mostly above about 13%, no sharp cut-off; inactive = mostly below about 14%; note: read at 38.3 µM for the half of the compounds with a filed dose; 0% is about no effect
HCV inh: HCV inhibition. Huh7.5.1 HCVcc-Cre infection, luciferase reporter, 44 h. Potency, µM (titrated, usually from 41.8 µM), for the others: at the top dose activity change, negative = inhibition, most hits filed as inhibitors. 3.4% of 340,000 active. AID 651820; active = well fitted inhibition curve with a large enough effect; inconclusive = small, poorly fitted or top-dose-only effect, or another doubt; inactive = no such curve, though single readings can be large or run the other way; note: potency is the fitted concentration of half-maximal effect; % is set by controls: 0 for no effect and ±100 for the full control effect
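Reporter virus HCVcc-Cre (~0.5 moi) infects cells exposed to compound; seeding density 1,000 cells/well with 4 h settling beforehand. Luminescence, 15 sec read, taken 44 h post-infection following a 15 min RT substrate incubation.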
Lassa entry inh: inhibitors of Lassa virus binding or cell entry; Lassa virus pseudotype entry inhibition, cell reporter; Potency, µM (highest dose often 37.9 µM), for inactives: at the highest dose activity change, negative = inhibition, usual class: inhibitors; 1.2% of 300,000 active; AID 540256; calls by dose curve; tested in HEK293 cells; note: potency is the fitted concentration of half-maximal effect; % is set by controls: 0 for no effect and ±100 for the full control effect; nearly all actives have a fitted effect of over 50% in size
Shiga inhibitor: inhibitors of Shiga toxin in Vero cells; inhibition, % at 38.7 µM; 9.2% of 290,000 active; Vero cells, Shiga toxin protein synthesis inhibition reporter; in the data active = inhibition mostly above about 28%, no sharp cut-off; inactive = mostly below about 43%; note: 0% is about no effect
FMDV antiviral: antivirals against foot and mouth disease virus | FMDV antiviral cell-based qHTS | Potency, µM (series often up to 57.9 µM), for the others: at the top dose activity change, negative = inhibition, hits mostly inhibitors | 1.2% of 410,000 active; calls by dose curve; tested in HEK293T cells; note: read-out not given here; potency is the fitted concentration of half-maximal effect; % is set by controls: 0 for no effect and ±100 for the full control effect; nearly all actives have a fitted effect of over 45% in size
* = called active by the depositor; ? = inconclusive; / = not tested or not shown; [ ] = remark or other dose.

SMILES	MARV entry inh	Cycloheximide cs	HCV inh	Lassa entry inh	Shiga inhibitor	FMDV antiviral
O=S(=O)(NCc1nnc2ccccn12)c1ccc(F)cc1	-6%	/	-3%	1%[46.1 µM]	/	-3%
Oc1ccccc1C=NNC(=S)NN=Cc1ccccc1O	?	/	-20%	?	/	24%
Cc1ccc(C(=O)Nc2nc(C(C)(C)C)cs2)s1	?	57*	?	?	158*	-8%
CCN1C(=O)c2cccc3c(S(=O)(=O)NCc4cccnc4)ccc1c23	?	-3	?	-14%	-5	13%
Cc1ccc2cccnc2c1NC(=S)NC(=O)c1ccccc1	-8%	26*	?	17%	70*	?
Cn1c2ccccc2c2nnc(SCCN3CCOCC3)nc21	/	16*	3%	/	30	15%
O=C(CN1CCN(Cc2ccccc2)CC1)N/N=C/c1ccccc1F	19%[46.1 µM]	-2	12%	27%	23	8%
CC(=O)N(C)c1ccc(NC(=S)Nc2ccc(C(C)C)cc2)cc1	/	9	?	/	25	-21%
COc1cccc(CNC(=O)CCC2CCCN(c3cc(C)nc(N(C)C)n3)C2)c1 (stereo not drawn)	?	-1	-3%	-16%[46.1 µM]	12	-6%
Brc1cc(-c2ccccc2)nc(-c2ccccc2)n1	20%[46.1 µM]	/	11µM*	-17%	/	-5%
COc1ccc(/C(N)=N/OC(=O)CSc2ccccc2)cc1OC	24%[46.1 µM]	55*	?	11%	68	65%
Cc1ccc(Sc2ncccc2/C=N/O)cc1	?	14	3%	13%[46.1 µM]	35	11%
Cc1ccc(OCC(=O)N2CCCCCCC2)cc1C	?	21*	-4%	4%[46.1 µM]	29*	17%
O=C(NCC(c1ccc(F)cc1)N1CCOCC1)c1ccc(C(=O)c2ccccc2)cc1 (stereo not drawn)	-21%[46.1 µM]	1	2%	-11%	-4	-25%
Cc1cc(C)nc(N/N=C/C=C/c2ccccc2)n1	17%	29*	16%	10%	57*	19%
O=C(CCc1ccccc1)NNC(=S)Nc1ccc(F)cc1	0%	-5	-12%	-17%	-22	-2%
C=CCn1cnc2c(c1=O)c1nc3ccccc3nc1n2/N=C/c1cc(OC)c(OC)c(OC)c1	-7%	-1	?	-15%	-21	-17%
CCOc1ccccc1-c1noc(CCC(=O)Nc2cccnc2)n1	-9%[46.1 µM]	5	5%	25%[46.1 µM]	-2	?
COC(=O)C1CCCCN1C(=O)c1cc(COc2cccc3cnccc23)on1 (stereo not drawn)	/	-2	/	/	-12	/
Nc1nc(NCC2CCCO2)nc(Nc2cccc(F)c2)c1[N+](=O)[O-] (stereo not drawn)	/	0	-12%	/	-7	-20%
O=C(NCc1ccc(F)cc1)c1cnccn1	-8%[46.1 µM]	10*	0%	13%[46.1 µM]	19	14%
COc1ccc2c(=O)cc(-c3ccncc3)oc2c1OC	?	/	11µM*	-18%[46.1 µM]	/	-13%
COc1ccc(NC(=O)COC(=O)/C=C/c2ccccc2[N+](=O)[O-])cc1OC	4%	0	0%	-22%	-20	-8%
COc1ccc(NC(=O)Nc2cccc3ccccc23)cc1S(N)(=O)=O	10%[46.1 µM]	-3	18%	4µM*	-9	8%
CC(C)c1ccc(NC2CCCN(C(=O)c3ccc(N4CCOCC4)cc3)C2)cc1 (stereo not drawn)	-26%	6	?	-26%	-6	28µM*
SMILES	MARV entry inh	Cycloheximide cs	HCV inh	Lassa entry inh	Shiga inhibitor	FMDV antiviral
CC(=O)c1ccc(N/N=C2/CCCNC2=O)cc1	?	22*	11%	7%[46.1 µM]	45	-19%
O=C(OCC(=O)c1ccc(Cl)s1)c1ccc2ccccc2n1	-2%	8	13%	25%	-9	-10%
CCC(=O)c1ccc(N2CCN(C(=O)COc3ccccc3F)CC2)c(F)c1	0%[46.1 µM]	-1	?	-9%[46.1 µM]	-21	-6%
CCc1ccc(C(=O)CSC2=C(C#N)C(c3ccco3)C(C(C)=O)=C(C)N2)cc1 (stereo not drawn)	3%	30*	/	/	32	/
Cc1ccc(NC(=O)c2ccc(NC(=O)N3CCSc4ncccc43)cc2)c(C)c1	/	/	/	?	/	-29%
O=C1CN(C(=O)Cc2ccc(F)cc2)C(c2ccccc2)c2cc(Br)ccc2N1 (stereo not drawn)	?	/	/	-17%[46.1 µM]	/	-15%
CCc1cc(CN2CCOCC2)c(NC(=O)c2ccccc2)s1	-10%	27*	-25%	8%	79*	13%
CC(C)N(C(=O)NC(=O)Nc1ccccn1)S(C)(=O)=O	22%[46.1 µM]	6	6%	10%	-7	9%
CN(CCc1cnn(C)c1)Cc1cn(C)nc1-c1ccc2c(c1)OCCO2	10%[46.1 µM]	6	5%	-3%[46.1 µM]	3	-6%
Cc1nc2ncnn2c(N2CCCC(C(=O)Nc3ccccc3Br)C2)c1C (stereo not drawn)	-18%[46.1 µM]	7	?	?	-8	?
COc1cccc(NC(=O)c2ccc(C(=O)c3ccccc3)o2)c1	?	38*	?	13%[46.1 µM]	93*	-15%
CC(=O)c1ccc(Nc2nc(-c3sc(C)nc3C)cs2)cc1	/	/	/	/	/	25µM*
COc1ccc(-n2c(=S)[nH]c3cc(C(=O)Nc4ccccc4OC)ccc3c2=O)c(OC)c1	-28%[46.1 µM]	5	?	6.3µM*	-17	?
CCN(CC)S(=O)(=O)c1ccc(S(=O)(=O)N(Cc2ccccn2)Cc2ccco2)cc1	-12%	3	10µM*	?	8	/
COc1ccc(Nc2nc(-c3sc(N)nc3C)cs2)cc1	21%	25*	?	1%	56*	-14%
COC(=O)Cn1nnc(N2CCOCC2)n1	9%[46.1 µM]	40*	5%	-3%	-9	-7%
CC(C)(C)c1ccc(NC(=S)NCc2cccnc2)cc1	/	7	32µM*	/	17	3%
Brc1ccc(-c2csc(NC3=NCCCCC3)n2)cc1	10%[46.1 µM]	24*	-22%	1%	36	40%
Cc1cc(C)nc(SCNC(=O)c2ccc(F)cc2)n1	1%	-4	-2%	-14%	-4	-8%
Nc1nonc1C(=O)N/N=C/c1ccc(-c2cccc(C(=O)O)c2)o1	/	29*	/	/	51*	/
CC(C)(C)c1ccc(C(=O)NNC(=S)NC(=O)c2cccnc2)cc1	?	24*	?	?	53*	5%
Cc1noc(C)c1C(=O)Nc1ccc(S(=O)(=O)N2CCC(C)CC2)cc1	/	/	?	/	/	-34%
COc1cc(-c2nc3ccccn3c2/N=C/c2cccc(OC)c2O)ccc1O	25%[46.1 µM]	23*	5%	6%	54	15%
O=S(=O)(Nc1ccc(-c2cn3ccccc3n2)cc1)c1ccccc1	/	28*	7%	/	87*	19%
c1cnc(Oc2ccc3oc4ccccc4c3c2)nc1	?	44*	17%	-37%	56*	22%
CCOc1ccccc1/C=N/NC(=O)c1ccc(Cn2cc([N+](=O)[O-])cn2)o1	-8%	-2	-19%	-1%	-6	?

Source: PubChem
